A short description of assay [1]: compound effects on lung adenocarcinoma cell viability – A549, calcein-AM fluorescence, 48 h, basal, profiling panel (AID 1162). Also: test concentration not given here. As to conditions: higher = more signal.
Assay [2] can be described thus: compound effects on differentiated 3T3-L1 adipocyte viability – cell-based, 3T3-L1 adipocytes, calcein-AM fluorescence, 48 h, basal, profiling panel (AID 1163). Also: test concentration not given here. To be noted: 3T3-L1 adipocytes viability, higher = more signal.
Assay [3] can be described thus: compound effects on hepatocellular carcinoma cell viability – HepG2, calcein-AM fluorescence, 48 h, basal, profiling panel (AID 1164). Also: test concentration not given here. As to conditions: higher = more signal.
Assay [4] is described as follows: compound effects on multiple myeloma cell viability – MM1S, calcein-AM fluorescence, 48 h, basal, profiling panel (AID 1165).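 Also: viability of MM1S multiple myeloma cells under basal unstimulated conditions; test concentration not given here.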 To be noted: higher = more signal.
Assay [5] can be described thus: calcein-AM signal in unstimulated myeloma cells – cell-based, calcein-AM fluorescence, 48 h, PK04 Diversity Set, profiling panel (AID 1166).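 Also: cells grown under basal conditions without added stimulus; test concentration not given here.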 As to conditions: RPMI8226 myeloma viability, higher = more signal.
A short description of assay [6]: JC-1 mitochondrial signal, unstimulated HepG2 cells – cell-based, JC-1 fluorescence, 24 h, 100 nL compound, profiling panel (AID 1167). Also: test concentration not given here. As to conditions: HepG2 mitochondrial potential, higher = more signal.
The nature of assay [7]: JC-1 mitochondrial signal, unstimulated adipocytes – cell-based, JC-1 fluorescence, 3T3-L1 adipocytes, 24 h, 100 nL compound, profiling panel (AID 1168). Also: test concentration not given here. As to conditions: JC-1 mitochondrial fluorescence, higher = more signal, called active from +8 up or from −8 down.
The nature of assay [8]: JC-1 mitochondrial signal, unstimulated myeloma cells – cell-based, JC-1 fluorescence, RPMI8226, 24 h, 100 nL compound, profiling panel (AID 1169). Also: test concentration not given here. As to conditions: JC-1 mitochondrial potential fluorescence, higher = more signal.
Assay [9] can be described thus: JC-1 mitochondrial signal, unstimulated MM1S myeloma – cell-based, JC-1 fluorescence, 24 h, 100 nL compound, profiling panel (AID 1170). Also: test concentration not given here. As to conditions: MM1S mitochondrial potential, higher = more signal.
Assay [10] can be described thus: resazurin metabolic signal in A549 cells – cell-based, resazurin fluorescence, 24 h, PK04 Diversity Set, profiling panel (AID 1171). Also: test concentration not given here. To be noted: A549 viability, higher = more signal, called active from +8 up or from −8 down. A general note: Alamar Blue is a resazurin reagent that responds to reducing activity.
Assay [11] in a line: resazurin metabolic signal in HepG2 cells – cell-based, resazurin fluorescence, 24 h, PK04 Diversity Set, profiling panel (AID 1172). Also: test concentration not given here. To be noted: HepG2 viability, higher = more signal.
Assay [12] in a line: budding yeast growth changes without added modifier – OD600, strain BY4716, 24 h, basal condition, primary screen (AID 1173). As to conditions: S. cerevisiae BY4716 growth, OD600, 24 h; higher = more signal, called active from +8 up or from −8 down.
Assay [13] in a line: viability profiling in MM1S myeloma cells – cell-based, resazurin fluorescence, basal, 24 h, PK04 Diversity Set, profiling panel (AID 1174). Also: test concentration not given here. As to conditions: higher = more signal, called active from +8 up or from −8 down.
Assay [14] concerns the target Dihydroorotate dehydrogenase (quinone), mitochondrial (Plasmodium falciparum (isolate 3D7)) (UniProt Q08210). The experiment in a line: inhibition of P. falciparum DHODH – biochemical, C-terminal His tag, absorbance 600 nm, primary screen (AID 1175).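 Also: recombinant parasite enzyme with a five histidine tag at its C terminus; test concentration not given here.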 To be noted: PfDHODH enzyme, DCIP absorbance 600 nm; higher = more signal, called active from +8 up or from −8 down.
A short description of assay [15]: inhibition of PAO1 biofilm formation – strain PAO1, LB-PBS medium, absorbance 600 nm, primary screen (AID 1176). Also: test concentration not given here. To be noted: P. aeruginosa PAO1 growth/biofilm, A600, 12 h; higher = more signal.
A short description of assay [16]: growth modulation of vineyard yeast isolate – strain RM11-1a, OD600, basal, 24 h, primary screen (AID 1177).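 Also: cultures grown under basal conditions with no added stressor; test concentration not given here.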 To be noted: S. cerevisiae RM11-1a growth, OD600, 24 h; higher = more signal, called active from +8 up or from −8 down.
Assay [17] can be described thus: growth of efflux-deficient E. coli DRC39 – strain DRC39, OD650, 24 h, E. coli filamentation inducers, primary screen (AID 1178).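 Also: growth measured as culture turbidity by optical density at 650 nm; test concentration not given here.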 As to conditions: E. coli DRC39 acrAB, higher = more signal, called active from +8 up or from −8 down.
The nature of assay [18]: growth of efflux-deficient E. coli DRC39 – strain DRC39, OD650, 48 h, E. coli filamentation inducers, primary screen (AID 1179).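 Also: screen aims at cell division blockers that make cells filament.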 To be noted: E. coli DRC39 delta-acrAB growth, higher = more signal, called active from +8 up or from −8 down.
Assay [19] in a line: viability profiling in RPMI8226 myeloma cells – cell-based, resazurin fluorescence, basal, 24 h, PK04 Diversity Set, profiling panel (AID 1180).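 Also: RPMI8826 multiple myeloma cell line at 5000 cells per well; test concentration not given here.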 To be noted: higher = more signal.
Assay [20] deals with E3 ubiquitin-protein ligase XIAP (Homo sapiens) (UniProt P98170). The experiment in a line: small molecules binding XIAP protein – biophysical, small-molecule microarray, fluorescence 635 nm, primary screen (AID 1181).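 Also: score merges 667 nm emission and signal to noise over triplicate slides.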 To be noted: higher = more signal.

The source made the active and inactive calls. Unless noted, no rule for the calls is given here.

E3 ubiquitin-protein ligase XIAP (Homo sapiens), sequence (P98170 whole entry, looked up): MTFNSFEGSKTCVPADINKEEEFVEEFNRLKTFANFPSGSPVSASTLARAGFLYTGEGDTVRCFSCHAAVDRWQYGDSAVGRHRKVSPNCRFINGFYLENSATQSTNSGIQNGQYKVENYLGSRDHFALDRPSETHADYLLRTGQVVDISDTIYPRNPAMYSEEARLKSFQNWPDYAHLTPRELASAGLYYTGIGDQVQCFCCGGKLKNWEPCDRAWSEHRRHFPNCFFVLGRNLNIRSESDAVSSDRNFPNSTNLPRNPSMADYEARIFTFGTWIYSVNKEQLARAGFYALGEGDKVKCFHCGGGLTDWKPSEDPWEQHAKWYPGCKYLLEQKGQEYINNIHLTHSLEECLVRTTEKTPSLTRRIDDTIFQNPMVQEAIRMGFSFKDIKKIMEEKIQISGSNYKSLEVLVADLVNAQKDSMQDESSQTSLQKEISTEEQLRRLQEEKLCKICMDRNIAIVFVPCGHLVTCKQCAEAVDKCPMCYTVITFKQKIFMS
Dihydroorotate dehydrogenase (quinone), mitochondrial (Plasmodium falciparum (isolate 3D7)), sequence (Q08210 whole entry, looked up): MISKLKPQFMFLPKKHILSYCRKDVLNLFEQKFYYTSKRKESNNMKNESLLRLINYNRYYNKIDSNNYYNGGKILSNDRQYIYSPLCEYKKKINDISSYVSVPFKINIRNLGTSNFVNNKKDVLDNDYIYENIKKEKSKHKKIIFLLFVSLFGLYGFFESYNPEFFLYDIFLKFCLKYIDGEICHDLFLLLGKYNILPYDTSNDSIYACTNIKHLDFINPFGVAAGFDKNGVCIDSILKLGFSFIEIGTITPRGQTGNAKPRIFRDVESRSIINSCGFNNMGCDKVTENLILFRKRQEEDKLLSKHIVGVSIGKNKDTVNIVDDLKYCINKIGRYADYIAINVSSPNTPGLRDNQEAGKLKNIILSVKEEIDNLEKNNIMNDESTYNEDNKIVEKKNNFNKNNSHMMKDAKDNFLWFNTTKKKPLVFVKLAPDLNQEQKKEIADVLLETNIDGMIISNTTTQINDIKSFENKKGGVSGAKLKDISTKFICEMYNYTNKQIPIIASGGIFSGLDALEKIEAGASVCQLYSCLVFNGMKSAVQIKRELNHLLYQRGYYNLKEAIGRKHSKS

Consider `COCC1=C2[C@@H](CCc3ccccc3)OB(O)C[C@@H]2[C@@H]2C(=O)N(Cc3ccccc3)C(=O)[C@@H]2C1`, for which the z-score in [1] was 0.0476; in assay [2], 0.873; in [3] it was 0.128; in [4] it was -1.51; in [5], -0.138; in assay [6], -1.59. Moreover, the z-score in assay [7] is -0.897 (inactive); in assay [8], -0.812; in [9], 0.24; in assay [10] it was 0.21 (inactive); in assay [11], 0.0373; in assay [12], -1.69 (inactive). The z-score in assay [13] is -0.278 (inactive); in [15] it was -0.177 (inactive); in assay [16], -1.06 (inactive); in assay [17] it was -0.0682 (inactive); in assay [18], -0.0309 (inactive); in [19] it was -0.039. For the same molecule, the composite z-score in [14] is -0.345 (inactive); in assay [20], -0.231.
Take `C=CCOC(=O)[C@H]1[C@@H]2C(=O)O[C@@H](c3ccccc3)[C@@H](c3ccccc3)N2[C@@H](c2ccc(OCCOC(=O)[C@@H]3C[C@@H]4C(=O)N5CCC[C@H]5C(=O)N4[C@@H]3c3ccc(O)cc3)cc2)[C@]12C(=O)Nc1ccccc12`: the z-score is 0.924 in [1]; 0.038 in assay [2]; -0.139 in [3]; 0.603 in assay [4]; 0.876 in [5]; -1.42 in assay [6]. Moreover, the z-score in assay [7] is 1.74 (inactive); in [8] it was -0.212; in [9] it was -0.786; in assay [10] it was 0.362 (inactive); in assay [11], 0.196; in assay [12], 0.865 (inactive). Further, the z-score in assay [13] was 0.841 (inactive); in [15], 0.957 (inactive); in assay [16], 2.73 (inactive); in assay [17], 0.468 (inactive); in [18], 0.971 (inactive); in [19], 1.71. Moreover, the values for the composite z-score in [14] and in assay [20] were -0.379 (inactive) and 0.224, respectively.
Take `O=C1OCCC=C[C@H]2OC34C=CCN(Cc5ccccc5)C(=O)[C@H]3N(CCCCCCO)C(=O)[C@@H]4C12` (stereo not given in full): the z-score in [1] was 0.612; in assay [2], -0.0143; in [3], 0.457; in [4], 1.68; in [5], 0.581; in assay [6], 0.445. Also, the z-score in assay [7] is 0.903 (inactive); in assay [8] it was -0.0486; in assay [9], -0.248; in assay [10] it was 1.33 (inactive); in [11], 1.83; in [12], 0.0187 (inactive). Moreover, the z-score in assay [13] is 0.654 (inactive); in assay [15], -0.208 (inactive); in [16], 0.589 (inactive); in assay [17], 0.759 (inactive); in [18] it was 0.653 (inactive); in assay [19] it was 0.183. For the same molecule, the figures for the composite z-score in [14] and in assay [20] were 0.261 (inactive) and -0.0918, respectively.
Turning to `CC(C)C[C@@H]1NC(=O)[C@H]2C[C@@H](C(=O)NCCCCCCNC(=O)CS)[C@@H](c3cccc(OCCO)c3)N2C1=O`, the z-score in [1] was 0.0674; in assay [2], 0.466; in assay [3], 0.696; in assay [4] it was 0.118; in assay [5] it was -0.0467; in [6] it was -0.569. Also, the z-score was 0.844 (inactive) in [7]; -0.404 in assay [8]; -0.343 in assay [9]; 0.0056 (inactive) in assay [10]; 0.808 in [11]; -0.632 (inactive) in assay [12]. Besides, the z-score in assay [13] is 0.259 (inactive); in assay [15] it was -0.145 (inactive); in [16] it was 0.652 (inactive); in assay [17], 0.941 (inactive); in assay [18] it was 1.08 (inactive); in assay [19] it was -0.258. Further, the composite z-score is -0.625 (inactive) in [14] and 0.356 in [20].
`CS(=O)(=O)CCOC(=O)C1=CC(c2ccc(CO)cc2)=CC(C2CC2)N(Cc2cc3c(cc2Br)OCO3)C=C1C(=O)OCCS(C)(=O)=O` (stereo not given): the z-score in assay [1] is -0.261; in assay [2], -0.14; in assay [3], 1.04; in [4], -2.68; in assay [5], -2.41; in [6], 2.99. Besides, the z-score in assay [7] is 0.253 (inactive); in [8] it was -0.787; in assay [9], -1.8; in assay [10], -1.14 (inactive); in [11], -0.311; in [12], -4.92 (inactive). The z-score is -2.7 (inactive) in [13]; 0.613 (inactive) in [15]; 0.478 (inactive) in [16]; 0.537 (inactive) in assay [17]; -0.75 (inactive) in [18]; -2.19 in assay [19]. For the same molecule, the figures for the composite z-score in assay [14] and in assay [20] were -0.735 (inactive) and 0.14, respectively.

The values above are taken from PubChem BioAssay.
